Assay results as given in PubChem BioAssay (EPA / NIEHS).
Records with an inconclusive call do not appear. The source made the active and inactive calls. The calls were made as follows, unless noted: active = hit-call score of the fitted dose curve at least 0.9, where 1 is the maximum; inconclusive = response in the unintended direction; inactive = score below 0.9.

Experiments:
[1] = target: Nucleoli Translocation, AR (gene 367) (UniProt P10275); assay: UPITT_HCI_U2OS_AR_TIF2_Nucleoli_Antagonist: University of Pittsburgh U2OS Androgen Receptor-Transcriptional Intermediary Factor 2 (AR-TIF2) Antagonism High Content Imaging Assay for Nucleoli Translocation (AID 2283997)
Sequence of Nucleoli Translocation, AR (gene 367) (P10275 whole entry, looked up, the tested form may be a part): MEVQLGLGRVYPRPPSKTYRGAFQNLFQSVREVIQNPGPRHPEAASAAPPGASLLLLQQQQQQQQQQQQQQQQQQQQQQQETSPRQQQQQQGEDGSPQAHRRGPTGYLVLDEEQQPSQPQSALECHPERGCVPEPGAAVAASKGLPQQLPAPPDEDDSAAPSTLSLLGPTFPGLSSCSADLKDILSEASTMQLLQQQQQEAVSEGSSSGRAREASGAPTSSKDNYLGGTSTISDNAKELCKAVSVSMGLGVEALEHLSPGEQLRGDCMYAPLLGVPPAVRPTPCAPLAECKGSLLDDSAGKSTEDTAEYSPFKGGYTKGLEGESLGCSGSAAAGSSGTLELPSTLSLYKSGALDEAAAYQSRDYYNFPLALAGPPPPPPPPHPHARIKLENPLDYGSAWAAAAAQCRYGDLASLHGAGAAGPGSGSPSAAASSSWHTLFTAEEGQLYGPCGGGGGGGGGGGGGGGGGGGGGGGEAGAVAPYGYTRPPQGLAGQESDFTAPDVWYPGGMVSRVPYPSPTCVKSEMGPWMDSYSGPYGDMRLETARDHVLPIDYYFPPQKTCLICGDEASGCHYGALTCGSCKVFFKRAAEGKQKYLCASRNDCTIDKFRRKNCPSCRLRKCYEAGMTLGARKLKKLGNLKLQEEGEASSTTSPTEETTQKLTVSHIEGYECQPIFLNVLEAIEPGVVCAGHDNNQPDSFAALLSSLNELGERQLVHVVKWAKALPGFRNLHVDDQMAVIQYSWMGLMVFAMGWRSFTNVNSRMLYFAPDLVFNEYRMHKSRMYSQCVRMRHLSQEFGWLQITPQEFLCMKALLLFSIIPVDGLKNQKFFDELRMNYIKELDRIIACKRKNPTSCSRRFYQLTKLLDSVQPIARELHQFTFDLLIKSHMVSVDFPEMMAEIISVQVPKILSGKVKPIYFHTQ
Summary of the method: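 Antagonism is read as loss of nucleolar AR-RFP signal relative to DHT, imaged in U2OS cells also carrying GFP-TIF2. Compounds screened at 20 uM final, 0.2% DMSO; primary actives retested in triplicate.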

[2] = target: Nucleoli Translocation, AR (gene 367) (UniProt P10275); assay: UPITT_HCI_U2OS_AR_TIF2_Nucleoli_Agonist: University of Pittsburgh U2OS Androgen Receptor-Transcriptional Intermediary Factor 2 (AR-TIF2) Agonism High Content Imaging Assay for Nucleoli Translocation (AID 2283998)
Summary of the method: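 High-content images quantify nucleolar accumulation of RFP-fused AR in cells also expressing GFP-TIF2; the endpoint is fitted as signal gain versus DMSO controls across final concentrations of 0.195 to 50 uM.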

[3] = target: Ratio of Nucleoli Translocation and Cytoplasm, AR (gene 367) (UniProt P10275); assay: UPITT_HCI_U2OS_AR_TIF2_Nucleoli_Cytoplasm_Ratio_Agonist: University of Pittsburgh U2OS Androgen Receptor-Transcriptional Intermediary Factor 2 (AR-TIF2) Agonism High Content Imaging Assay for Ratio of Nucleoli Translocation and Cytoplasm (AID 2284000);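 also: hits raise the red nucleolar to cytoplasm ratio above vehicle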
Sequence of Ratio of Nucleoli Translocation and Cytoplasm, AR (gene 367) (P10275 whole entry, looked up): as the sequence (P10275 whole entry, looked up, the tested form may be a part) above
Summary of the method: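 Compounds tested at 20 uM final in primary screen (0.2% DMSO) and 0.195-50 uM final in dose-response (0.5% DMSO). Imaging of human U2OS cells bearing RFP-AR and GFP-TIF2; endpoint is nucleoli/cytoplasm red signal ratio, positive direction relative to DMSO.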

[4] = CCTE_Harrill_HTTr_Viability_MCF7: CCTE's 6-hour Cell Viability Assessment for the High-Throughput Transcriptomics (HTTr) Platform, in MCF-7 cells cultured in DMEM + 10% fetal bovine serum, Harrill Lab (AID 2284010; active = hit-call score of the fitted dose curve at least 0.9, where 1 is the maximum; inactive = score below 0.9)
Summary of the method: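 Read-out is propidium iodide gain of signal by high-content imaging, reflecting membrane integrity loss. Measurements are taken 6 h after dosing, eight concentrations per chemical, with DMSO serving as baseline for bidirectional curve fitting.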

[5] = CCTE_Harrill_HTTr_Apoptosis_MCF7: CCTE's 6-hour Apoptosis Assessment for the High-Throughput Transcriptomics (HTTr) Platform, in MCF-7 cells cultured in DMEM + 10% fetal bovine serum, Harrill Lab (AID 2284011; active = hit-call score of the fitted dose curve at least 0.9, where 1 is the maximum; inactive = score below 0.9)
Summary of the method: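 Apoptosis in MCF-7 cells grown in DMEM with 10% fetal bovine serum was scored after a six hour exposure by high content imaging of caspase-3/7 activation (CellEvent Caspase 3/7 Green), with DMSO serving as negative control and baseline.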

[6] = CCTE_Harrill_HTTr_CellCount_MCF7: CCTE's Cell Proliferation Assessment for the High-Throughput Transcriptomics (HTTr) Platform, Harrill Lab (AID 2284012);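 also: cells exposed to compound for six hours; intended direction is loss of nuclei count meaning fewer cells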
Summary of the method: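 Cell count served as viability reporter: loss of Hoechst-stained nuclei, counted by high content imaging, marks decreased growth or survival. Exposure was 6 h in MCF-7 cells across eight concentrations, with DMSO as baseline.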

Measured: outcome

O=c1[nH]c2c(c(=O)n1C1CCCCC1)CCC2
inactive: [1] | [2] | [3] | [4] | [5] | [6]
